BoNT-F LC inh: inhibitors of Botulinum neurotoxin F light chain protease; Multiplex microsphere protease cleavage assay, flow cytometry; inhibition, % at 10 µM; 360,000 compounds, 0.22% hits; AID 588497; in the data active = inhibition above about 35%, passing the limit was not always enough; inconclusive = no clear call, values can overlap the other calls; also: plate controls were buffer without enzyme for full effect and enzyme alone for no effect
BoNT-A LC inh2: blocks Botulinum neurotoxin A light chain protease; multiplex microsphere protease substrate cleavage, flow cytometry; inhibition, % at 10 µM; 360,000 compounds, 0.17% hits; AID 588499; also: plate controls were buffer without enzyme for full effect and enzyme alone for no effect
Anthrax LF prot: inhibitors of Bacillus anthracis lethal factor protease. inhibition, % at 10 µM. multiplex microsphere protease cleavage assay, LF. P15917. 360,000 compounds, 0.12% hits. AID 588501; also: plate controls were buffer without enzyme for full effect and enzyme alone for no effect
Autofluor counter: flagged as autofluorescent in microsphere protease counterscreen; compound autofluorescence counterscreen, microsphere flow cytometry; hits give high values; fluorescence intensity (test concentration not listed); 360,000 compounds, 3.1% hits; AID 624483; in the data active = fluorescence intensity above about 16000; inconclusive = no clear call, values can overlap the other calls
CCHF vOTU inh-1: blocks the CCHF virus ovarian tumor domain protease; CCHFV vOTU protease, Pep-AMC fluorescence; inhibition, % at 11.5 µM; 370,000 compounds, 0.55% hits; AID 651958; in the data active = inhibition above about 30%; also: 0% = vehicle wells with enzyme and 100% = no enzyme wells
SARS 3CLpro inh: SARS-CoV 3CLpro protease inhibition | inhibition, % at 6 µM | recombinant SARS-CoV 3CLpro, quenched FRET peptide cleavage | AID 1706 | P0C6X7 | 290,000 compounds, 0.14% hits; in the data active = inhibition above about 12%
CCHF vOTU inh-2: confirmation of CCHF virus vOTU protease inhibitors | AID 686976 | shares compounds with CCHF vOTU inh-1 | 1,900 compounds, 17% hits | inhibition, % at 11.5 µM | Recombinant CCHFV vOTU, Pep-AMC fluorescence; in the data active = inhibition above about 30%
The depositor's hits bear a star; u = inconclusive; x = not tested or not shown. Shown are actives, neighbours in structure and some others; about 3.9% of the full set was active somewhere. Rule as the data show it, unless noted: active = inhibition above about 30%; inconclusive = no clear call, values can overlap the other calls; inactive = below that.

SMILES | BoNT-F LC inh | BoNT-A LC inh2 | Anthrax LF prot | Autofluor counter | CCHF vOTU inh-1 | SARS 3CLpro inh | CCHF vOTU inh-2
COC(=O)/C(=C/Nc1ccc(O)cc1)[N+](=O)[O-] | -7 | 0 | -2 | 4125 | 93* | 2 | -7
COC(=O)c1cc2c(c3c4cc(C)ccc4n(C(=O)c4ccccc4)c13)C(=O)N(Cc1ccccc1)C2 | x | x | x | x | 4 | x | x
CN(CCCC1CCCC1)C(=O)c1cc(COc2ccc(F)c(F)c2)on1 | 5 | 2 | -1 | 4405 | 38* | 3 | 4
CN(/N=C/C=C/c1ccccc1)c1cc(=O)n(C)c(=O)[nH]1 | 0 | 1 | -1 | 10469 | 32* | -3 | 15
O=C(CC(C(=O)N1CCc2ccccc21)n1ccnc1)NCc1cccnc1 (centres undefined) | 0 | 0 | -5 | 11226 | -12 | 0 | x
CC1(C)NC(=O)N(CCCCOc2ccc(Cl)cc2C=O)C1=O | -4 | 0 | 4 | 4473 | -3 | -2 | x
c1ccc(CCc2nn3c(Cn4nnc5ccccc54)nnc3s2)cc1 | -23 | -1 | -1 | 4342 | -18 | 1 | x
COCCNC(=O)NC12CC3(C)CC(C)(CC(C)(C3)C1)C2 | -3 | 0 | 1 | 2641 | 35* | -1 | -4
CCOC(=O)[C@]12CCCC3=C1N(CCC3)C(=O)[C@@H](CC(=O)NCCCOC)C2 | x | x | x | x | 1 | x | x
O=C(Nc1ccc(S(=O)(=O)Nc2nccs2)cc1)/C(=C/c1ccccc1Cl)NC(=O)c1ccccc1 | -7 | 0 | -2 | 10825 | 32* | 4 | -16
O=C(Nc1nc(-c2ccccc2)cs1)C1CCCO1 (centres undefined) | -18 | u | -2 | 9538 | -4 | -2 | x
Cc1ccc(S(=O)(=O)N2C(c3ccc(Cl)c(Cl)c3)CC=C(C(=O)O)C2c2ccc(Cl)cc2)cc1 (centres undefined) | x | x | x | x | 35* | x | 16
O=C(NC1=C(NC2CCS(=O)(=O)C2)C(=O)c2ccccc2C1=O)c1ccccc1 (centres undefined) | -6 | -1 | -8 | 4584 | 71* | 3 | 69*
C=CCN1[C@@H](C)COc2cc(F)ccc2S1(=O)=O | x | x | x | x | 0 | x | x
O=C1C(NC(=O)N2c3ccccc3C=Cc3ccccc32)CCCCN1Cc1ccc(Cl)cc1 (centres undefined) | x | x | x | x | 5 | x | x
Cc1ccc(CNC(=O)CSc2nc(=O)n3ccc(C)cc3n2)cc1 | -7 | 0 | -3 | 3415 | 40* | x | 5
CCCc1c(-c2cccc(F)c2)ncn1Cc1ccccc1OC | 3 | 0 | 6 | 6212 | 37* | x | 7
COC(=O)[C@]12C[C@H](CC(=O)NCCc3ccccc3OC)C(=O)N(Cc3ccccc3)C1=C[C@H](COCc1ccccc1)O[C@@H]2C | x | x | x | x | 8 | x | x
COc1cc(/C=C2/C(=N)N3C=CSC3=NC2=O)ccc1OCCCOc1c(C)cccc1C | -15 | 2 | -1 | 7192 | 17 | 1 | x
COCCCN1C(=O)[C@H](CC(=O)NCc2ccc(OC)c(OC)c2)[C@]2(C(=O)OC)CCCCC=C12 | x | x | x | x | -2 | x | x
C[n+]1cccc2c(Br)ccc([O-])c21 | u | 3 | -14 | 3959 | 103* | 13* | 42*
O=S1(=O)c2ccc(Br)cc2OC[C@@H](c2ccccc2)N1Cc1cn(CCC2OCCO2)nn1 | x | x | x | x | -2 | x | x
CCSc1nnc(-c2ccco2)n1C | x | x | x | x | -9 | x | x
COc1ccccc1C(=O)NC(=S)Nc1cccc2cc(O)ccc12 | -8 | 0 | -1 | 4169 | 15 | 2 | x
O=C(CSc1ncnc2sc3c(c12)CCCC3)Nc1ccc(Oc2ccccc2)cc1 | x | x | x | x | 13 | x | x
SMILES | BoNT-F LC inh | BoNT-A LC inh2 | Anthrax LF prot | Autofluor counter | CCHF vOTU inh-1 | SARS 3CLpro inh | CCHF vOTU inh-2
C/C(=C\C(=O)c1ccccc1)Nc1ccc(O)cc1 | -4 | -2 | -20 | 10137 | 76* | 7 | -3
Cc1ccc(/C(O)=C2\C(=O)C(=O)N(CCCN3CCOCC3)C2c2ccccc2F)cc1 (centres undefined) | 0 | 0 | -1 | 2882 | -3 | x | x
CN(CCOC(=O)c1occ2ccccc12)C1CN(Cc2cn(Cc3ccccc3Cl)nn2)S(=O)(=O)C1 (centres undefined) | x | x | x | x | -2 | x | x
COc1ccc(-c2csc(NC(=O)c3ccccc3NS(=O)(=O)c3ccc(F)c(F)c3)n2)cc1 | 4 | 0 | -2 | 4316 | 37* | 7 | 9
O=C1C=C(Nc2ccccc2)c2ccccc2C1=O | -2 | -1 | -1 | 3691 | 55* | 2 | 73*
O=C(N/N=C/c1ccc([N+](=O)[O-])o1)C1CC1 | 1 | 0 | -7 | 4253 | 32* | -3 | -12
CCOc1ccccc1NC(=O)COC(=O)c1ccccc1SCC(=O)N1CCCC1 | -17 | -2 | -5 | u | 37* | x | -10
COc1ccccc1COC(=O)c1cccc(S(=O)(=O)N(C)Cc2ccccc2)c1 | x | x | x | x | 2 | x | x
Cc1cc(C)c(NC(=O)CNC(=O)COC(=O)C2CCN(c3ccc(C(F)(F)F)cn3)CC2)c(C)c1 | -3 | -4 | -4 | 6900 | 34* | 1 | 2
O=C(O)c1ccc(NC2=C(n3nnc4ccccc43)C(=O)c3ccccc3C2=O)cc1 | 11 | -1 | -2 | 3699 | 87* | 1 | 89*
Cc1c[nH]c2cccc(-c3ccc(Cl)cc3Cl)c12 | x | x | x | x | 6 | x | x
COC(=O)C1=C(C)N(Cc2cccc(C(F)(F)F)c2)C(=NCC2CC2)NC1c1cccc(F)c1 (centres undefined) | x | x | x | x | 15 | x | x
C=CCC[C@H](Cc1ccc(F)cc1)C(=O)OC[C@@H](Cc1c[nH]c2ccccc12)NC(=O)[C@@H](CC=C)CC(=O)N[C@@H](CO)Cc1ccccc1 | -5 | 0 | 1 | 2857 | 32* | x | 11
Oc1ccc(NCc2cccc(OCc3ccccc3)c2)cc1 | -12 | -1 | -7 | 4119 | 73* | 2 | -15
CCN1C(=O)/C(=C/c2ccc(C)s2)NC1=S | -5 | 6 | 7 | 2768 | 31* | 2 | -14
Cc1ccc(NC(=O)c2cc(NC(=O)C3CC=CCC3C(=O)O)ccc2N2CCOCC2)cc1 (centres undefined) | -4 | 0 | 7 | 3202 | 2 | 3 | x
CC1=NN(c2ccc(C(=O)O)c(N)c2)C(=O)C1 | 0 | 0 | 2 | 2038 | 83* | -2 | -13
COc1ccc(NC(=O)CSc2nnc(Cc3cccn3C)n2CCc2ccccc2)c(OC)c1 | 1 | -1 | -4 | 7844 | x | 7 | x
Cc1cccc2cc(CN(Cc3ccco3)C(=O)c3ccncc3)c(=O)[nH]c12 | x | x | x | x | 13 | 0 | x
O=C1CCCC/C1=C\Nc1ccc(O)cc1 | -2 | -1 | -6 | 10964 | 35* | 3 | 2
Cc1cc(F)cc(-c2cc(C(=O)NCc3cccc(Cl)c3)[nH]n2)c1 | 4 | 0 | -3 | 3764 | 34* | x | -14
O=C(CCc1ccccc1)N[C@H]1[C@@H](OC(=O)c2cnccn2)CCC[C@@]12C(=O)N(Cc1ccccc1)c1ccccc12 | x | x | x | x | -2 | x | x
C=CCn1cc(/C=C2/NC(=O)NC2=O)c2ccccc21 | u | 0 | -10 | 4620 | 12 | 5 | x
Cc1cc(C)c(S(=O)(=O)Nc2nnc(CC(C)C)s2)c(C)c1 | 3 | 1 | 11 | 3687 | 30* | 6 | -17

Bioassay records (PubChem)
